The values below come from ChEMBL document CHEMBL4296182, “CO-ADD screening of NIH NCI Diversity Set V”.

One assay deals with Staphylococcus aureus. Put plainly: Antibacterial activity against Staphylococcus aureus MRSA ATCC 43300 (CO-ADD:GP_020); MIC in CAMBH media using NBS plates, by Resazurin F(560/590). The class given is functional. The settings on record: Concentration 20 uM, ASSAY_TEST Inhibition of Bacterial Growth, detection method Resazurin, Fluorescence (ex560/em590), MEDIA CAMHB, plate type 384well, CORNING #3640, time 18 hr.

The subject of another assay is Acinetobacter baumannii. Put plainly: Antibacterial activity against Acinetobacter baumannii ATCC 19606 (CO-ADD:GN_034); MIC in CAMBH media using NBS plates, by Resazurin F(560/590). The class given is functional. The settings on record: Concentration 20 uM, ASSAY_TEST Inhibition of Bacterial Growth, detection method Resazurin, Fluorescence (ex560/em590), MEDIA CAMHB, plate type 384well, CORNING #3640, time 18 hr.

The test system of the next assay is Escherichia coli. In words: Antibacterial activity against Escherichia coli ATCC 25922 (CO-ADD:GN_001); MIC in CAMBH media using NBS plates, by Resazurin F(560/590). The class given is functional. The settings on record: Concentration 20 uM, ASSAY_TEST Inhibition of Bacterial Growth, detection method Resazurin, Fluorescence (ex560/em590), MEDIA CAMHB, plate type 384well, CORNING #3640, time 18 hr. In general terms: Resazurin is reduced to fluorescent resorufin, in cell work by metabolically active cells.

Another assay concerns Klebsiella pneumoniae. The note with it: Concentration 20 uM; ASSAY_TEST Inhibition of Bacterial Growth; detection method Absorption (OD600); MEDIA CAMHB; plate type 384well; NBS; CORNING #3640; time 18 hr.
Another assay relates to Candida albicans. The note with it: 20 µM.
Another assay concerns Cryptococcus neoformans. The settings on record: Concentration 20 uM; ASSAY_TEST Inhibition of Fungal Growth; detection method Resazurin; Absorption (OD600-OD570); plate type 384well; NBS; CORNING #3640.

Each structure is given as a SMILES string. For part of these data: Potency and affinity values are given separately.

In general, Inhibition refers to the drop in the measured response relative to a control, in per cent. For `COc1ccc2c3c1O[C@H]1C[C@@H](O)C=C[C@@]31CCN(C)C2` [GALANTAMINE], the Inhibition with Staphylococcus aureus was 2.8%; in the assay with Acinetobacter baumannii, 5.17%; in the assay with Escherichia coli, -15.55%; in the assay with Klebsiella pneumoniae it was 17.41%; in the assay with Candida albicans it was 7.99%; in the assay on Cryptococcus neoformans, 22.63%.

In the case of `CS(=O)(=O)O.O=C1CCC2(O)[C@@H]3Cc4ccc(O)c5c4[C@]2(CCN3Cc2ccoc2)C1O5` (some centres undefined), the Inhibition with Staphylococcus aureus was 1.32%; in the assay with Acinetobacter baumannii, -2.4%; with Escherichia coli, -2.68%; in the assay on Klebsiella pneumoniae, 10.23%; with Candida albicans, 1.48%; with Cryptococcus neoformans, -6.77%.

Regarding `CCCCOP(=O)(OCCCC)C1(C)CC(=O)CC(C)(C)C1` (centres undefined), the Inhibition in the assay on Staphylococcus aureus is 5.73%; in the assay with Acinetobacter baumannii, -6.49%; in the assay with Escherichia coli, -5.15%; in the assay on Klebsiella pneumoniae it was 23.67%; in the assay on Candida albicans, 1.05%; in the assay on Cryptococcus neoformans, -15.51%.

On to `O=C(O)CN1C(=O)CN=C(c2ccccn2)c2cc(Cl)ccc21`, for which the Inhibition in the assay with Staphylococcus aureus was 15.35%; in the assay with Acinetobacter baumannii, 8.33%; in the assay with Escherichia coli, -0.79%; in the assay on Klebsiella pneumoniae, 10.65%; in the assay on Candida albicans, 1.18%; with Cryptococcus neoformans it was 0%.

On to `N#CC(C#N)=Cc1ccc(C=C(C#N)C#N)cc1`, for which the Inhibition in the assay with Staphylococcus aureus is -4.05%; in the assay with Acinetobacter baumannii, -13.9%; in the assay with Escherichia coli, 2.09%; in the assay on Klebsiella pneumoniae, 11.67%; in the assay with Candida albicans, 36.5%; with Cryptococcus neoformans, -3.4%.

Take `SC1=NC2(CCCCC2)NC12CCCCC2`: the Inhibition in the assay with Staphylococcus aureus is 8.84%; with Acinetobacter baumannii it was 6.83%; with Escherichia coli, -0.29%; in the assay with Klebsiella pneumoniae it was 17.38%; with Candida albicans, 4.26%; with Cryptococcus neoformans, -3.97%.

As for `CC(CC(C#N)(c1ccccc1)c1ccccc1)N1CCCCC1` (centres undefined), the Inhibition in the assay with Staphylococcus aureus was -22.27%; with Acinetobacter baumannii, -8.26%; in the assay with Escherichia coli it was -18.71%; with Klebsiella pneumoniae it was 1.48%; in the assay on Candida albicans it was 0.01%; with Cryptococcus neoformans, 28.3%.

Turning to `COc1ccc2c(c1)C13CCN(C)C(C2)C1CCC1(C3)OCCO1` (centres undefined), the Inhibition is -3.64% in the assay on Staphylococcus aureus; 10.92% in the assay with Acinetobacter baumannii; 9.14% with Escherichia coli; 10.59% in the assay with Klebsiella pneumoniae; 2.14% with Candida albicans; -7.98% in the assay with Cryptococcus neoformans.

Take `CN1CCN(c2nc(N)c(Br)c(Cl)n2)CC1`: the Inhibition is 8.04% with Staphylococcus aureus; 10.68% in the assay with Acinetobacter baumannii; 2.4% in the assay on Escherichia coli; 16.05% in the assay on Klebsiella pneumoniae; 2.84% in the assay with Candida albicans; -7.43% in the assay with Cryptococcus neoformans.

For the compound `Cc1nccc2c1[nH]c1cc(O)ccc12`, the Inhibition with Staphylococcus aureus is 18.39%; with Acinetobacter baumannii it was -8.06%; in the assay with Escherichia coli, 7.41%; in the assay with Klebsiella pneumoniae, 20.45%; with Candida albicans, 2.57%; in the assay on Cryptococcus neoformans, -8.88%.

`CCOC(=O)c1ccc2nc(-c3ccc(S(=O)(=O)F)cc3)cc(O)c2c1`: the Inhibition is 10.74% in the assay on Staphylococcus aureus; 13.99% in the assay on Acinetobacter baumannii; 0.41% in the assay with Escherichia coli; 7.81% with Klebsiella pneumoniae; 1.06% in the assay with Candida albicans; -10.46% with Cryptococcus neoformans.

For `COc1ccc(OC(=O)Nc2ccc([N+](=O)[O-])cc2OC)cc1`, the Inhibition is 18.29% in the assay with Staphylococcus aureus; 11.17% in the assay with Acinetobacter baumannii; 1.72% in the assay with Escherichia coli; 8.07% with Klebsiella pneumoniae; -1.5% in the assay on Candida albicans; -6.88% in the assay on Cryptococcus neoformans.

With `COc1cc(C=C2C(=O)NC(=O)NC2=O)ccc1O`, the Inhibition in the assay on Staphylococcus aureus was 11.9%; in the assay with Acinetobacter baumannii, 5.89%; in the assay on Escherichia coli, 0.28%; with Klebsiella pneumoniae it was 15.76%; with Candida albicans it was 1.49%; with Cryptococcus neoformans, -7.52%.

Take `O=P(Oc1ccccc1)(Oc1ccccc1)c1ccccc1`: the Inhibition in the assay on Staphylococcus aureus was 1.14%; in the assay on Acinetobacter baumannii, -14.38%; in the assay with Escherichia coli, 1.1%; in the assay with Klebsiella pneumoniae it was 1.03%; in the assay with Candida albicans it was 4.45%; in the assay with Cryptococcus neoformans it was -2.59%.

On to `C[C@H]1CC[C@H]2NCCN[C@H]2C1`, for which the Inhibition in the assay with Staphylococcus aureus is 3.35%; with Acinetobacter baumannii, -12.82%; in the assay with Escherichia coli, 14.31%; in the assay with Klebsiella pneumoniae, 13.98%; in the assay on Candida albicans it was 0.84%; with Cryptococcus neoformans it was -10.77%.

For `CNC(=O)Oc1c(O)ccnc1C`, the Inhibition was 3.2% in the assay with Staphylococcus aureus; -15.53% in the assay with Acinetobacter baumannii; 4.87% in the assay on Escherichia coli; 2.24% in the assay on Klebsiella pneumoniae; 5.45% in the assay on Candida albicans; -9.19% with Cryptococcus neoformans.

As for `O=C1CN=C(c2ccc[nH]2)c2cc(Cl)ccc2N1`, the Inhibition is 5.67% in the assay on Staphylococcus aureus; 14.08% in the assay with Acinetobacter baumannii; -2.95% in the assay on Escherichia coli; 17.48% with Klebsiella pneumoniae; 0.21% in the assay with Candida albicans; -5.64% in the assay with Cryptococcus neoformans.

In the case of `CC(C)OC1CCCC(O)C1CC(=O)O` (centres undefined), the Inhibition in the assay on Staphylococcus aureus is 1.66%; in the assay on Acinetobacter baumannii, -13.22%; with Escherichia coli, 6.88%; in the assay on Klebsiella pneumoniae it was -1.53%; in the assay on Candida albicans, -0.2%; in the assay on Cryptococcus neoformans, -7.06%.

`[Cl-].c1ccc(-c2nn(-c3ccccc3)[n+](-c3ccccc3)n2)cc1` [TETRAZOLIUM RED]: the Inhibition in the assay on Staphylococcus aureus was -10.8%; in the assay with Acinetobacter baumannii it was -19.48%; in the assay with Escherichia coli, 7.25%; with Klebsiella pneumoniae, 5.91%; with Candida albicans it was 0.89%; with Cryptococcus neoformans, -6.85%.

With `O=S(=O)(F)c1ccc2nc(-c3cccc(Sc4ccccc4)c3)cc(Cl)c2c1`, the Inhibition was 0.33% in the assay with Staphylococcus aureus; -14.47% in the assay on Acinetobacter baumannii; 10.15% in the assay on Escherichia coli; 9.08% in the assay on Klebsiella pneumoniae; 7.93% in the assay on Candida albicans; -2.04% in the assay on Cryptococcus neoformans.

For the compound `CC(C)(C)n1cc(C(=O)c2ccccc2)cc1-c1ccccc1`, the Inhibition with Staphylococcus aureus was 20.55%; in the assay on Acinetobacter baumannii, 13.8%; with Escherichia coli it was 7.58%; with Klebsiella pneumoniae it was 11.31%; in the assay on Candida albicans, 3.13%; in the assay with Cryptococcus neoformans, -8.32%.

Consider `FCCN(CCF)c1cccc(Cl)c1`, for which the Inhibition with Staphylococcus aureus was 3.32%; with Acinetobacter baumannii, -11.77%; in the assay on Escherichia coli it was 4.68%; in the assay with Klebsiella pneumoniae, 20.4%; with Candida albicans, 0.87%; in the assay on Cryptococcus neoformans, -7.02%.

Consider `CCN1CCc2ccccc2C1`, for which the Inhibition with Staphylococcus aureus was 13.64%; with Acinetobacter baumannii, -13.05%; with Escherichia coli it was 15.08%; in the assay with Klebsiella pneumoniae, 8.74%; in the assay with Candida albicans, 0.25%; with Cryptococcus neoformans, -10.24%.

`CCOP(=O)(OCC)/C(C#N)=C/c1ccc(-c2ccc(F)cc2F)o1`: the Inhibition in the assay on Staphylococcus aureus is 7.13%; with Acinetobacter baumannii, -5.44%; in the assay on Escherichia coli it was 9.56%; in the assay on Klebsiella pneumoniae it was 5.2%; with Candida albicans, 10.3%; in the assay on Cryptococcus neoformans, -6.44%.
